Sampled rows, rich in hits. Any-hit rate of the full collection: about 14%.
Pf growth 48h – P. falciparum growth inhibition at 48 hours (one generation). hit rate 5.9% among 310,000. Potency, µM (top dose mostly 28.7 µM), inactives show top-dose activity change, negative = inhibition, usual class: inhibitors. P. falciparum luciferase growth in erythrocytes, 48 h; also: potency is read from the fitted curve at half-maximal effect
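A one-generation exposure of luciferase-tagged malaria parasites in RPMI 1640/Albumax erythrocyte culture, 37 C and 5% CO2. Inhibition is inferred from decreased luminescence after adding detection reagent.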
Sm TGR block – inhibitors of Schistosoma mansoni thioredoxin glutathione reductase | Potency, µM (titrated, usually from 114 µM), inactives show at the top dose activity change, negative = inhibition, hits mostly inhibitors | AID 485364 | Q962Y6 | hit rate 3% among 360,000 | purified TGR, DTNB reduction, TNB absorbance 405 nm; also: potency is read from the fitted curve at half-maximal effect; nearly all actives have a fitted effect of over 60% in size
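First, TGR (20 nM dispensed) and NADPH were mixed with compound. Second, a 15 min room-temperature incubation followed. Third, further NADPH and then DTNB were added to start the reaction. Finally, TNB absorbance was monitored kinetically.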
Pf growth 96h – inhibits malaria parasite growth, 96 h; P. falciparum luciferase reporter growth, 96 h; Potency, µM (top dose mostly 28.7 µM), without a hit: at the highest dose activity change, negative = inhibition, hits mostly inhibitors; AID 504834; hit rate 6.9% among 320,000; also: potency is read from the fitted curve at half-maximal effect
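Cell-based qHTS: luciferase-tagged P. falciparum in erythrocytes (2% hematocrit, 0.05% parasitemia final) incubated with compounds for 96 hours, 37 C, 5% CO2; luciferase detection reagent then added and luminescence measured.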
HCMV inh – human cytomegalovirus inhibition. HFF cells, HCMV-luciferase reporter, 72 h; active compounds read low. activity change, negative = inhibition, % at 57.5 µM. hit rate 4.5% among 410,000; in the data active = activity change below about -60%; inconclusive = no clear call, values can overlap the other calls; inactive = above about -39%
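After 16 h attachment at 37C, HFF cells received test compound and HCMV-luciferase (1 PFU/cell); reporter luminescence read 72 h later, data normalized against buffer-only and known inhibitor Salinomycin.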
FBPA Giardia inh – blocks Giardia fructose-bisphosphate aldolase activity. A8B2U2. hit rate 0.71% among 290,000. purified Giardia FBPA. Potency, µM (titrated, usually from 59.6 µM), for inactives: top-dose activity, negative = inhibition, actives largely listed as inhibitors; also: potency is read from the fitted curve at half-maximal effect; nearly all actives have a fitted effect of over 55% in size
Target sequence (A8B2U2 whole entry, looked up): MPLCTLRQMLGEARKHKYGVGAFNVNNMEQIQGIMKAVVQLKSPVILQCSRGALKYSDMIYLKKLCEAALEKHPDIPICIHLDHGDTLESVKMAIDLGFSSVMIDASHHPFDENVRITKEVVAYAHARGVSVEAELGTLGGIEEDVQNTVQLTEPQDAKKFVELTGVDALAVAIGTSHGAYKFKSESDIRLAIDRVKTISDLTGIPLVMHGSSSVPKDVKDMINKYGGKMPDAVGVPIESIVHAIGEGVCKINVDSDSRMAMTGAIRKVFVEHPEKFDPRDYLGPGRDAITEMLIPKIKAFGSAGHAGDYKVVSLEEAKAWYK
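40 nM FBPA preincubated 10 min at RT with compound (up to 57.5 uM final), then substrate plus GAPDH/TPI/NAD/arsenate coupling and diaphorase/resazurin added. Fluorescence read after 20 min at RT, 525/598 nm.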
Numbers without * were called inactive; ? = inconclusive; nt = no result given; [ ] = remark or other dose. Unless noted, calls follow the shape of the dose curve; as a rule, active = well fitted curve in the direction sought with a large enough effect; inconclusive = small, poorly fitted or top-dose-only effect, or another doubt; inactive = no such curve, though single readings can be large; an effect the other way counts as inactive or inconclusive. % is scaled to controls: 0 for no effect and ±100 for the full control effect.

SMILES | Pf growth 48h | Sm TGR block | Pf growth 96h | HCMV inh | FBPA Giardia inh
Cc1ccc(NS(=O)(=O)c2ccc(C(=O)N3CCC3)cc2)cc1 | ? | 1% | -1% | -17 | nt
Cn1nc(C(F)(F)F)c(C(=O)Nc2ccc(F)cc2F)c1Sc1ccc(C(F)(F)F)cc1 | ? | 0% | 8.3µM* | 35 | -8%
CCOCCCNC(=S)N1C2CCC1CC(NC(=O)NC13CC4CC(CC(C4)C1)C3)C2 (stereo not given) | 4.7µM* | 17% | 3.7µM* | -19 | -3%
COc1cc(C(=O)N2CCN(c3cccc(C(F)(F)F)c3)CC2)ccc1OCC(=O)N1CCOCC1 | nt | nt | nt | 0 | nt
COc1ccc2[nH]cc(CCNC(=O)c3cnn(-c4ccc(C)cc4)c3C3CCN(C(=O)OC(C)(C)C)CC3)c2c1 | nt | 7% | nt | ? | nt
CCc1ccc(CNC(=O)Cn2c(-c3cccs3)cc3cc(F)ccc32)cc1 | nt | 1% | nt | -65* | nt
Cc1cc(OC(C)C(=O)NCCc2c[nH]c3ccccc23)c2c(C)cc(=O)oc2c1 (stereo not given) | 1.5µM* | 14% | 1.7µM* | 20 | 6%
O=C1C(Cl)=C(N2CCOCC2)C(=O)N1CCc1ccccc1 | 106% | 0% | ? | 65 | 9%
O=C1C(F)=CC(COC(c2ccccc2)(c2ccccc2)c2ccccc2)OC1n1cc(F)c(=O)[nH]c1=O (stereo not given) | nt | nt | nt | -99* | nt
COC(=O)c1sccc1NC(=S)N(C)C1CCCCC1 | 9.3µM* | 4% | ? | -26 | -1%
O=C(C1CCN(C2CC(=O)N(c3cccc(Cl)c3)C2=O)CC1)N1CCCCCC1 (stereo not given) | 5% | 14µM* | -16% | 14 | -1%
CCC1CCC(C(=O)NC(C(=O)Nc2cccc(OC)c2)C(C)C)CC1 (stereo not given) | nt | 7% | nt | 11 | nt
CCCNNC(=O)C(O)(c1ccccc1)c1ccccc1 | -1% | -15% | 10µM* | -12 | -4%
O=c1[nH][nH]c2c1[C@H](CCc1cccc(Cl)c1)O[C@H](C1CCCC1)C2 | nt | nt | nt | -9 | nt
O=C(COc1ccc(Cl)cc1)NCC(c1ccco1)S(=O)(=O)c1ccc(Cl)cc1 (stereo not given) | nt | 28µM* | nt | 10 | nt
CCOC(=O)c1nn(-c2ccccc2)c(C#N)c1NC(=O)c1nn(CC)cc1Br | ? | 10% | -6% | -27 | 3%
CN(C)C(=O)c1ccc(-c2nc(NCc3ccccc3)c3ccccc3n2)cc1 | nt | nt | nt | nt | -14%
COC(=O)[C@@H]1OC(c2ccccc2)O[C@H]1C(=O)OC | nt | nt | nt | nt | 7%
CN(C)CCN(C(=O)c1ccc2c(c1)OCCO2)c1nc2ccc(Cl)cc2s1 | 46% | 6% | ? | 33 | -4%
FC(F)(F)c1ccc(C2[C@H]3CN(Cc4ccc(-c5ccccc5)cc4)[C@H](c4ccccc4)C34CC2(c2ccccc2)C4)cc1 (stereo not given in full) | ? | 50µM* | -99% | 17 | 1%
O=C1ON=C(c2ccccc2)/C1=C\c1ccco1 | 35% | 25µM* | 9% | -3 | ?
CCc1ccccc1NC(=S)N(CCOC)C(C)c1ccco1 (stereo not given) | ? | 11% | -2% | -1 | 0%
CCN1C(=NCc2cccc(Cl)c2)N[C@@H](c2cccc(F)c2)C(C(=O)OC)=C1C | ? | 0% | ? | -23 | 8%
CC(C)N(C(=O)CSc1ccc(S(=O)(=O)N2CCCCC2)cn1)c1ccccc1 | 8.3µM* | -2% | ? | -8 | nt
CC1(OC(=O)c2cccs2)C(=O)C=C2C=C3CCCN3C=C2C1=O (stereo not given) | 62% | 35µM* | 42% | nt | ?
SMILES | Pf growth 48h | Sm TGR block | Pf growth 96h | HCMV inh | FBPA Giardia inh
Cc1cc(C)c2c(=O)n3c(nc2c1)C(C)NC(=O)c1cccnc1-3 (stereo not given) | nt | nt | nt | 16 | nt
Cc1cc(Br)ccc1NC(=O)CN(C)C(=O)C1CCN(c2ncnc3sc(C)c(C)c23)CC1 | nt | nt | nt | -83* | nt
CC(=O)N1c2ccc(S(=O)(=O)N3CCC(C(=O)N4CCCCC4)CC3)cc2CC1C (stereo not given) | ? | 3% | ? | ? | -3%
CCn1c(C)nc2cc(NC(=O)Nc3cccc(C(C)=O)c3)ccc21 | -8%[0.00184 µM] | -1% | -5% | -67* | -1%
CCCOc1ccc(N)cc1N | -12% | 1.8µM* | -9% | 0 | 0.4µM*
CCCN1CCN(CCCNC(=O)C(CC)n2nc(C)c3sc4ccccc4c3c2=O)CC1 (stereo not given) | ? | 2% | 25% | ? | nt
CCOc1ccccc1/C=C/c1onc(C)c1S(=O)(=O)N1CCC(C(=O)NC(C)C)CC1 | ? | -16% | 57% | -9 | 5%
CC(=O)Nc1nc(-c2ccc3c(c2)CCN3C(=O)C2CC2)c(C)s1 | -7% | -7% | -2% | -98* | nt
CN(Cc1ccccc1)Cc1nc2c([nH]1)c(=O)[nH]c(=O)n2C | 22% | 2% | 10µM* | 28 | -25%
Cc1ccc(S(=O)(=O)N2CCCCC2)cc1NC(=O)CSc1ncnc2ccccc12 | -84% | 0% | 0% | -71* | 0%
C/C=C\C(=O)Nc1cccc(C2=NOC3(C2)C[C@H](C(N)=O)N(C(=O)Cc2ccc([N+](=O)[O-])cc2)C3)c1 (stereo not given in full) | ? | -20% | 12µM* | 33 | 0%
CC(=O)N1c2ccc(S(=O)(=O)NCc3ccco3)cc2CC1C (stereo not given) | 19% | ? | 75% | 14 | nt
Cc1ccc(OCC(=O)Nc2cccc(C(=O)OCc3cc(=O)n4c(C)csc4n3)c2)cc1 | nt | 0% | nt | -2 | nt
Cc1ccc(-c2oc3ncnc(N)c3c2-c2ccc(C)cc2)cc1 | 7.4µM* | -9% | 10% | -36 | -4%
COc1cc(OC)cc(C(=O)N[C@H](C(=O)Nc2nc3ccc(S(C)(=O)=O)cc3s2)C(C)C)c1 | 4.7µM* | -8% | ? | 111 | -16%
COC(=O)c1ccccc1NC(=O)c1cnn2cccnc12 | 7% | -11% | 18% | -25 | 5%
O=C(Nc1cccc(-n2cnnn2)c1)c1ccc(C(F)(F)F)cc1 | ? | 0% | ? | ? | nt
CC(C)(C)n1nnnc1C(c1cccs1)N(Cc1ccccc1)Cc1ccco1 (stereo not given) | 13µM* | ? | 21% | -35 | 4%
CCCCn1c(N)c(N(CC(C)C)C(=O)CSCc2cccc(C)c2)c(=O)[nH]c1=O | ? | -10% | ? | 23 | nt
CC1CCN(Cc2c(O)ccc3c(=O)c(-c4cccc(Cl)c4)c(C(F)(F)F)oc23)CC1 | nt | 3% | nt | 16 | nt
N#Cc1cc(C(=O)c2cc(Br)ccc2O)cn(C2CCCCC2)c1=O | 1.5µM* | -35% | 1µM* | -39 | 9%
O=c1cc(N2CCCCC2)c(-c2ccccc2)nn1Cc1ccc(Cl)cc1 | 3% | 33% | -7% | 13 | -1%
COc1ccc(-c2nc(CSCC(=O)N3CCN(c4ccc(OC)cc4)CC3)c(C)o2)cc1 | nt | -24% | nt | -29 | nt

From PubChem
